PubChem BioAssay AID628 (Vanderbilt High Throughput Screening Facility, 2007)
The whole screen tested about 64,000 compounds, of which about 2,200 (3.4%) were called active.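 The calls were made as follows: active = calcium fluorescence response, raw or row-and-column corrected B-score, differing from the plate sample mean either way at a set confidence level, mostly lower; inactive = the rest.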 Shown is part of a subset that was picked to be rich in actives.

These molecules were tested against Muscarinic acetylcholine receptor M1 (Rattus norvegicus) (UniProt P08482) (assay: antagonists of rat M1 muscarinic receptor (AID 628)). Details: CHO-M1 cells, Fluo-4 calcium, ACh EC80 antagonist mode; at 10 µM; hits give low values.
Chain of Muscarinic acetylcholine receptor M1 (Rattus norvegicus) (P08482 whole entry, looked up): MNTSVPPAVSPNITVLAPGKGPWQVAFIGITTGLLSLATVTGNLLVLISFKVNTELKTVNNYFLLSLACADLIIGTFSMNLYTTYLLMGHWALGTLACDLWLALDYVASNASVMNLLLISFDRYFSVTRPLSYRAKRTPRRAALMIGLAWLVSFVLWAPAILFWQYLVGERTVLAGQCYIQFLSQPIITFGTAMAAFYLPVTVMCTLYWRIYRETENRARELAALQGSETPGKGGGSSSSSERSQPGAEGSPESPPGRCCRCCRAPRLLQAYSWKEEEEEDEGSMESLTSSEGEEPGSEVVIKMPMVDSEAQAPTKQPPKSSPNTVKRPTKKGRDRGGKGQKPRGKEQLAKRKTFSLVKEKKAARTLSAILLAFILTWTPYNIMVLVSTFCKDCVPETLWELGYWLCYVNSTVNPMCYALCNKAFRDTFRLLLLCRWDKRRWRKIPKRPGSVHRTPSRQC

Structure (SMILES)	B-score
C[N+]12CN3CN(CN(C3)C1)C2	0.464 (inactive)
CSC1=NP(=S)(SC)N(C)c2nc3n(c21)CCC3 (stereo not given)	-0.101 (inactive)
COc1ccccc1CN1CCN(C(=O)Cc2ccccc2)CC1	0.441 (inactive)
CCOC(=O)C1SC2(C(F)(F)C(F)F)CC1(O)c1c(c(OC)c3occc3c1OC)O2 (stereo not given)	-2.3 (active)
CCc1nc2ccccc2c(=O)n1-c1cccc(OC)c1	-0.313 (inactive)
COc1ccccc1N=C1SCCCN1C	0.926 (inactive)
COc1ccc(C(=O)CC2C(=O)N(C)C(=O)N(C)C2=O)cc1	-0.22 (inactive)
O=c1c2ccccc2nc(-c2ccco2)n1-c1ccc(Br)cn1	-0.192 (inactive)
O=C1NC(=O)C(C/C=C/c2ccccc2)C(=O)N1	-0.333 (inactive)
CC[N+]1(C)CCCC(OC(=O)C(O)(c2ccccc2)c2ccccc2)C1 (stereo not given)	-11.4 (active)
CC(C)c1ccc(O)c(CN2CCN(c3ccccc3)CC2)c1	0.336 (inactive)
Cc1ccc(C)c(NC2=NCCCS2)c1	-1.64 (inactive)
COc1ccc(C2NCc3ccc4c(c3-n3cccc32)OCO4)cc1OC (stereo not given)	-4.39 (active)
c1ccc(C2NCc3ccccc3-n3cccc32)cc1 (stereo not given)	-0.457 (inactive)
CC12CN3CC(C)(CN(C1)C3c1cccs1)C2 (stereo not given)	-0.259 (inactive)
CCOC(=O)c1c(N)n(Cc2ccccc2)c2nc3ccccc3nc12	0.91 (inactive)
CCC/C(=N\O)c1c[nH]c2ccccc12	-0.0862 (inactive)
CCN(CC)P(=O)(Oc1cccc(C)c1)N(CC)CC	0.467 (inactive)
CCOC(=O)c1c(C)c(C(=O)N2CCC3(CC2)OCCO3)c(C)n1CC	0.059 (inactive)
COc1ccc(CN2CCN(c3ccccc3F)CC2)c(OC)c1	-2.11 (active)
Cc1nc2nc(C)c(CCC(=O)N3CCC4(CC3)OCCO4)c(C)n2n1	0.0167 (inactive)
Fc1ccc(N2CCN(Cc3ccc4c(c3)OCO4)CC2)cc1	-2.36 (active)
CNP1(NC)=Nc2nn(-c3ccccc3)c(N)c2C(c2ccccc2)=N1	0.00862 (inactive)
CC(=NCc1ccc2c(c1)OCO2)c1c(O)[nH]c(=O)[nH]c1=O	0.0855 (inactive)
CCOC(=O)CC1=C(C(=O)OCC)C2(C(=O)N1)C(C(=O)OC)=C(N)Oc1ccccc12 (stereo not given)	0.186 (inactive)
